# Source: PubChem (Sanford-Burnham Center for Chemical Genomics)
# Sampled rows, rich in hits. Any-hit rate of the full collection: about 28%.
# Mac1 fbg inh = CD11b/CD18-fibrinogen binding inhibition. P05107+P11215. K562 CD11b/CD18 adhesion to fibrinogen, ATPlite luminescence; Mn2+ added to activate the integrin. inhibition, % at 10 µM. hit rate 0.54% among 93,000. AID 1497;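 active means primary inhibition of 50% or more at 10 µM, then 40% or more on retest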
# CD11b adhes enh = enhancers of human CD11b/CD18 binding to fibrinogen. hit rate 0.07% among 93,000. P05107+P11215. K562 CD11b/CD18 adhesion to fibrinogen, ATPlite luminescence. activation, % at 10 µM. AID 1499;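 active means 10 µM primary screen giving 50% or more activity, confirmed by 40% or more on retest at that dose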
# CYP2C19 inh = blocks human cytochrome P450 2C19 | P33261 | CYP2C19 Supersomes, luciferin-H EGE luminescence, 30 min | inhibition, % at 5 µM | hit rate 21% among 96,000 | AID 778;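 active means CYP2C19 inhibition above a set limit at 5 µM in the primary screen, cut at about 50% in these data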;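 further: plate controls were negative control wells for no effect and 2.5 mM tranylcypromine positive control for full effect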
# CYP2C9 inh = blocks human cytochrome P450 2C9 | CYP2C9 Supersomes, luciferin-H conversion, luminescence | inhibition, % at 5 µM | hit rate 20% among 96,000 | P11712 | AID 777;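 active means blocking of liver enzyme CYP2C9 beyond about 50% at 5 µM, limit read from the data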
# Target sequence (P11712 whole entry, looked up): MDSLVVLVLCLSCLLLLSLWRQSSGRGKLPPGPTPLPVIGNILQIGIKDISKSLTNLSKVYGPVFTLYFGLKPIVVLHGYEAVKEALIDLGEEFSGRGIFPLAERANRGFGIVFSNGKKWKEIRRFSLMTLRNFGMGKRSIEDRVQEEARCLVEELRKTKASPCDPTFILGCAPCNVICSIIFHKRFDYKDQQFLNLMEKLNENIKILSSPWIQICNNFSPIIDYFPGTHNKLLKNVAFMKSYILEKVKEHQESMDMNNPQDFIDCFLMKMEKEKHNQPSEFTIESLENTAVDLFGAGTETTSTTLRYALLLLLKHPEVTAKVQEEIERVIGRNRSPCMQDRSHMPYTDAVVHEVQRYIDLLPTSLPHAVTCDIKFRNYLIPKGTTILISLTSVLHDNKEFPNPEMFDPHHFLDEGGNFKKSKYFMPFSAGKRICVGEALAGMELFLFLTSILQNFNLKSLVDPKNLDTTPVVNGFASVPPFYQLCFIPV
# CYP2C19 activ = activators of human cytochrome P450 2C19; recombinant CYP2C19, luciferin-H EGE luminescence; stronger effect = higher value; 0 = fully inhibited enzyme, 1 = untreated enzyme; 96,000 tested, under 10 active; activation factor at 5 µM; P33261;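 active means activation factor of at least 2 at 5 µM in the primary screen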;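 further: 0 = wells with 2.5 mM tranylcypromine and 1 = vehicle-only wells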
# CYP2C9 act = CYP2C9 (human) activation | P11712 | recombinant CYP2C9, luciferin-H conversion, luminescence; stronger effect = higher value; factor 1 = untreated enzyme, 0 = blocked | activation factor at 5 µM | hit rate 1.4% among 96,000 | AID 1024;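 active means activation factor of 2 or more for CYP2C9 at a 5 µM dose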;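 further: 0 = sulfaphenazole-blocked wells and 1 = vehicle-only wells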
# An asterisk follows results filed as active; / = no result given.
SMILES,Mac1 fbg inh,CD11b adhes enh,CYP2C19 inh,CYP2C9 inh,CYP2C19 activ,CYP2C9 act
CCOc1ccc(NS(=O)(=O)c2ccc(NC(=O)C3CCCO3)cc2)cc1 (configuration not stated),9,-3,33,47,0.7,0.5
O=c1c2[nH]c3ccc(Cl)cc3c2ncn1CCN1CCCCC1,-16,-3,74*,59*,0.3,0.4
FC(F)(F)c1nc2ccccc2nc1N/N=C/c1c(Cl)cccc1Cl,-6,-2,44,22,0.6,0.8
CC1CCN(c2ncnc3nc[nH]c23)CC1,7,-4,-2,6,1,0.9
CC1(C)C(C=C(Cl)Cl)C1C(=O)N1CCN(c2ccccc2)CC1 (configuration not stated),-13,34,46,26,0.5,0.7
O=C(Nc1cccc(Cl)c1)N(Cc1nc2ccccc2c(=O)[nH]1)Cc1cccs1,-20,2,/,/,/,/
CN(C(=O)c1cccnc1)c1nc(-c2ccccc2)cs1,7,4,37,19,0.6,0.8
Cc1ccc(C2C3CSCC=C3C(C#N)=C(N)C2(C#N)C#N)cc1 (configuration not stated),-25,-1,29,81*,0.7,0.2
Cc1cc(-n2c(=O)c(C#N)cc3c(=O)n4ccccc4nc32)no1,-3,-2,-12,-8,1.1,1.1
Cc1ccc(S(=O)(=O)N/N=C2/CC(c3ccccc3)Oc3ccccc32)cc1 (configuration not stated),/,/,31,80*,0.7,0.2
NC1=NC2(CCCCCC2)n2c(nc3ccccc32)N1,/,/,0,5,1,0.9
O=C(c1c(O)c2ccccc2oc1=O)C1CCCCC1,-7,-2,-5,65*,1,0.4
CCOC(=O)c1sc(NC(=O)c2ccco2)nc1-c1ccccc1,-39,0,-15,-11,1.2,1.1
Cc1cc(C(=O)NC2CCCc3ccccc32)no1 (configuration not stated),-12,-8,41,13,0.6,0.9
CCOC(=O)C1Cn2c(nc3c(c2=O)C2(CCCC2)Cc2ccccc2-3)S1 (configuration not stated),5,0,62*,38,0.4,0.6
O=C(COC(=O)c1ccc(S(=O)(=O)NCc2ccco2)cc1)NC1CCCCCC1,4,-2,13,47,0.9,0.5
CCCCn1c(NC(=O)c2ccccc2)nc2ccccc21,-3,-1,61*,73*,0.4,0.3
Cc1cc(C)nc(SCc2nnc(SCC(=O)Nc3nccs3)n2Cc2ccco2)n1,-14,2,15,63*,0.8,0.4
CC(=O)Nc1ccc(NC(=O)/C=C/c2cccc(C(F)(F)F)c2)cc1,5,-4,/,/,/,/
CC(C)c1nc(N2CCN(C(=O)c3ccccc3)CC2)c(C#N)c2c1COC(C)(C)C2,4,3,72*,81*,0.3,0.2
Nc1nc(Nc2ccccc2)nc2ccccc12,34,0,41,14,0.6,0.9
Cc1nn(Cc2ccccc2Cl)c(C)c1NC(=O)C1C2CCC(O2)C1C(=O)O (configuration not stated),16,0,94*,27,0.1,0.7
CC(C)n1cc(C(=O)c2cc(Br)ccc2O)cc(C#N)c1=O,0,-2,98*,88*,0,0.1
N#Cc1cnc2sc3ccccc3n2c1=N,-24,-1,19,89*,0.8,0.1
CCN(CCCNC(=O)C1CCCN(S(=O)(=O)CC)C1)c1cccc(C)c1 (configuration not stated),7,-1,2,-23,1,1.2
SMILES,Mac1 fbg inh,CD11b adhes enh,CYP2C19 inh,CYP2C9 inh,CYP2C19 activ,CYP2C9 act
CCOC(=O)/C(C#N)=C1/SC(CC)C(=O)N1c1ccc(C)cc1 (configuration not stated),-28,-5,91*,55*,0.1,0.4
O=C(c1ccc(F)cc1)C1CCN(C(=S)Nc2ccccc2)CC1,/,/,50,42,0.5,0.6
CCOC(=O)c1c(C)sc2c1N(C(C)=O)c1cc(Cl)ccc1S2,42,-3,60*,23,0.4,0.8
COCCNC(=O)CN(c1ccc(C)cc1)S(=O)(=O)c1ccccc1,-6,-2,12,-11,0.9,1.1
Cc1ccc(S(=O)(=O)c2c(COC(=O)c3ccc(Cl)cc3)c(-c3ccccc3)nn2C)cc1,-17,-5,67*,52*,0.3,0.5
Cc1ccc(S(=O)(=O)N2CCN(Cc3cc(C(C)C)ccc3O)CC2)cc1,8,-6,28,51*,0.7,0.5
N#CC1=C(N)C(C#N)(C#N)[C@H](c2ccncc2)[C@H]2CC3(CC=C12)OCCO3,1,-4,51*,71*,0.5,0.3
Cc1cc(C)n(-c2cc(-n3nc(C)cc3C)ncn2)n1,8,-1,43,-17,0.6,1.2
CC(C)c1ccccc1NC(=S)NN(Cc1ccccc1)c1ccccc1,/,/,62*,46,0.4,0.5
O=C(OCC(F)(F)C(F)F)c1ccccc1C(=O)Oc1ccc(F)cc1F,8,-2,90*,76*,0.1,0.2
CCOc1ccc(C2CC(=O)NC3=C2C(=O)CCC3)cc1 (configuration not stated),-5,-4,-6,-5,1.1,1
O=C(CCSc1nnc(-c2ccncc2)o1)Nc1ccc(F)cc1,27,1,85*,57*,0.1,0.4
CCOC(=O)c1sc(NC(=O)/C=C/c2cnn(CC)c2C)c(C(=O)OCC)c1C,-1,7,9,31,0.9,0.7
O=C(CSc1nc2ccccc2c(=O)[nH]1)Nc1ccc(S(=O)(=O)N2CCCC2)cc1,21,1,32,96*,0.7,0
NS(=O)(=O)c1ccc(CCNC(=O)COC(=O)C2CCCN2C(=O)c2cccs2)cc1 (configuration not stated),1,-2,75*,37,0.2,0.6
O=C(NCc1cccnc1)c1ccc(COc2ccccc2Br)o1,6,2,79*,61*,0.2,0.4
CCN(CC)C(=O)CNC(=O)Cc1ccc(Cl)cc1,-10,-3,41,-21,0.6,1.2
CCC(=O)Nc1cccc(-c2cnc3ccccc3n2)c1,-31,1,51*,-15,0.5,1.1
Cc1sc2nc3c4ccccc4c(NCc4ccco4)nn3c(=O)c2c1C,-3,44,6,28,0.9,0.7
CC1(C)CC(=O)C2=C(C1)OC(N)=C(C#N)C2c1cn(-c2ccccc2)nc1-c1ccc(F)cc1 (configuration not stated),-9,1,/,/,/,/
CCn1ncc(C2=NOC(C(=O)NCc3ccccc3)C2)c1C (configuration not stated),22,-5,57*,23,0.4,0.8
Cc1nn(C(C)C(=O)NCCCc2ccccc2)c(=O)c2cc3occc3n12 (configuration not stated),4,-2,71*,68*,0.3,0.3
Cc1ccc(N2CC(C(=O)NCc3ccccn3)CC2=O)cc1 (configuration not stated),-8,4,17,26,0.8,0.7
CN(NS(=O)(=O)c1ccccc1)c1nc2ccccc2nc1C(F)(F)F,-3,-2,99*,90*,0,0.1
